# Source: ChEMBL document CHEMBL1961873, “Compounds: GSK PKIS; Assays: Nanosyn kinase panel” (2012)
# Where “and” joins values, the source holds several entries; their conditions need not be identical. Equal values may be shown once.
# Target: Aurora kinase B (Homo sapiens) (UniProt Q96GD4);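 note: reported percent inhibition is a mean value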
# Conditions: at 1 µM
# Sequence of Aurora kinase B (Homo sapiens) (Q96GD4 whole entry): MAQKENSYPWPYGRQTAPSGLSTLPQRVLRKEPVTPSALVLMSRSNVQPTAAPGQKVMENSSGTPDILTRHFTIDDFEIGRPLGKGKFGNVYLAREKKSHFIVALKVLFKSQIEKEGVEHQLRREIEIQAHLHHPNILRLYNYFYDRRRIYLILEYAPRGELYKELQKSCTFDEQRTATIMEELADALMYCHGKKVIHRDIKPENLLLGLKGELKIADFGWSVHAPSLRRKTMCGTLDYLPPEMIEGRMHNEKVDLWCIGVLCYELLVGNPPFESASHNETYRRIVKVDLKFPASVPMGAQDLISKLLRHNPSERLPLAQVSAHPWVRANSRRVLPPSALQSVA
row,Structure (SMILES),inhibition
1,Cc1nnc(-c2cccc(-c3ccc(C(=O)NCC4CC4)cc3)c2)o1,3.09%
2,COc1cc2c(cc1Nc1nc(Nc3cccc(F)c3C(N)=O)c3cc[nH]c3n1)N(C(=O)CN1CCN(C(C)C)CC1)CC2,2.41%
3,COc1cc(N2CCN(C(C)C)CC2)ccc1Nc1nc(Nc2cccc(F)c2C(=O)O)c2cc[nH]c2n1,5.02%
4,NC(=O)c1ccc2c(-c3ccnc(NCCCO)n3)c(-c3ccc(F)cc3)nn2c1,0.26%
5,COc1ccccc1-c1cc(/C=C2\C(=O)Nc3ncc(Br)cc32)cc(Br)c1O,57.2%
6,COC(=O)Nc1nc2ccc(Oc3ccc(NC(=O)Nc4cc(C(F)(F)F)ccc4F)cc3)cc2s1,30.8%
7,CN1CCC(C(=O)Nc2n[nH]c3nc(-c4ccc(O)cc4)c(Br)cc23)CC1,4.6% and 6.84%
8,CCOc1ccc2c(-c3ccnc(Nc4cc(OC)cc(C(F)(F)F)c4)n3)cnn2n1,8.92%
9,CC1=C(C(=O)Nc2ccc3[nH]ncc3c2)C(c2ccc(F)cc2)N=C(c2ccc(C(F)(F)F)nc2)N1 (stereo unspecified),16.9%
10,Nc1ncnc2occ(-c3ccc(NC(=O)Nc4cc(C(F)(F)F)ccc4F)cc3)c12,69.9% and 55.9%
11,CCS(=O)(=O)c1ccc(OC)c(Nc2ncc(-c3cccc(C(C)=O)c3)o2)c1,6.28%
12,FC(F)(F)CNc1nccc(-c2cnn3ncccc23)n1,4.22%
13,CN(C)CCNC(=O)Nc1ccc(N(C)c2ccnc(Nc3ccc(CS(C)(=O)=O)cc3)n2)cc1,69.1%
14,Nc1nccc(-c2c(-c3ccc(F)cc3)ncn2C2CCNCC2)n1,-0.57% and 3.55%
15,CN1CCC(n2cnc(-c3ccc(F)cc3)c2-c2ccnc(NCCO)n2)CC1,4.96%

# Target: T1, Aurora kinase C (Homo sapiens) (UniProt Q9UQB9);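 note: values are the mean inhibition of Aurora-C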
# T1 sequence (whole entry): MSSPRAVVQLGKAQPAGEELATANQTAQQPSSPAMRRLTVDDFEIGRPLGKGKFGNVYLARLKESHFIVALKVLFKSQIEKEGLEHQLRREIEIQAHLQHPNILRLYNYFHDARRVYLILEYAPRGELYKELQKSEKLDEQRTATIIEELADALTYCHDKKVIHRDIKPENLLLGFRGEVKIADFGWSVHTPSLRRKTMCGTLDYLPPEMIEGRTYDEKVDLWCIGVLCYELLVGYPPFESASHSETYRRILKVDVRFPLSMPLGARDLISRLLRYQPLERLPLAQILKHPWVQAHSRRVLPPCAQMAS
# Conditions: at 0.1 µM
row,Structure (SMILES),inhibition
1,CNC(=O)c1cncc(/C=C/c2ccccc2C)c1,2.1%
2,CC(C)c1ccc(-c2cc(-c3c[nH]nc3-c3ccccn3)ccn2)cc1,1.22%
3,Fc1cccc(COc2ccc(Nc3ncncc3C#Cc3ccccc3)cc2Cl)c1,1.15%
4,NS(=O)(=O)c1ccc(N/N=C2\C(=O)Nc3cccc(CCc4ccncc4)c32)cc1,5%
5,CCn1c(-c2nonc2N)nc2cncc(C(=O)NCCNC)c21,0.6%
6,CS(=O)(=O)CCNCc1ccc(-c2ccc3ncnc(Nc4ccc(OCc5cccc(C(F)(F)F)c5)cc4)c3c2)o1,1.93%
7,Cc1cc(O)cc(C)c1/C=C/c1cncc(C(=O)OC(C)(C)C)c1,0.94%
8,O=C(O[C@H]1CN[C@H](C#Cc2cc3ncnc(Nc4ccc(OCc5cccc(F)c5)c(Cl)c4)c3s2)C1)N1CCOCC1,1.9%
9,c1ccc(-c2n[nH]cc2-c2ccnc(-c3ccc(OCCn4ccnc4)cc3)c2)nc1,1.04%
10,c1cnn2ncc(-c3ccnc(NCCCN4CCOCC4)n3)c2c1,-0.51%
11,O=C(O[C@H]1CN[C@H](C#Cc2cc3ncnc(Nc4ccc5c(ccn5Cc5cc(F)ccc5F)c4)c3s2)C1)N1CCOCC1,1.44%
12,O=C(O[C@H]1CN[C@H](C#Cc2cc3ncnc(Nc4ccc5c(cnn5Cc5ccccc5)c4)c3s2)C1)N1CCOCC1,2.11%
13,COc1ccc(Nc2ncc(-c3ccccc3)o2)cc1OC,10.2%
14,CC1=C(C(=O)Nc2ccc3[nH]nc(C)c3c2)C(c2ccc(C(F)(F)F)cc2)CC(=O)N1 (stereo unspecified),7.71%
15,Cn1c(-c2nonc2N)nc2cnccc21,1.42%
16,CCS(=O)(=O)c1ccc(OC)c(Nc2ncc(-c3cccc(F)c3)o2)c1,0.03%

row,Structure (SMILES),inhibition
1,Cc1nnc(-c2cccc(-c3ccc(C(=O)NCC4CC4)cc3)c2)o1,1.3%
2,COc1cc2c(cc1Nc1nc(Nc3cccc(F)c3C(N)=O)c3cc[nH]c3n1)N(C(=O)CN1CCN(C(C)C)CC1)CC2,-0.27%
3,COc1cc(N2CCN(C(C)C)CC2)ccc1Nc1nc(Nc2cccc(F)c2C(=O)O)c2cc[nH]c2n1,0.7%
4,NC(=O)c1ccc2c(-c3ccnc(NCCCO)n3)c(-c3ccc(F)cc3)nn2c1,0.74%
5,COc1ccccc1-c1cc(/C=C2\C(=O)Nc3ncc(Br)cc32)cc(Br)c1O,7.31%
6,COC(=O)Nc1nc2ccc(Oc3ccc(NC(=O)Nc4cc(C(F)(F)F)ccc4F)cc3)cc2s1,9.05%
7,CN1CCC(C(=O)Nc2n[nH]c3nc(-c4ccc(O)cc4)c(Br)cc23)CC1,-1.83% and 3.73%
8,CCOc1ccc2c(-c3ccnc(Nc4cc(OC)cc(C(F)(F)F)c4)n3)cnn2n1,1.08%
9,CC1=C(C(=O)Nc2ccc3[nH]ncc3c2)C(c2ccc(F)cc2)N=C(c2ccc(C(F)(F)F)nc2)N1 (stereo unspecified),3.47%
10,Nc1ncnc2occ(-c3ccc(NC(=O)Nc4cc(C(F)(F)F)ccc4F)cc3)c12,13.4% and 13.3%
11,CCS(=O)(=O)c1ccc(OC)c(Nc2ncc(-c3cccc(C(C)=O)c3)o2)c1,4.6%
12,FC(F)(F)CNc1nccc(-c2cnn3ncccc23)n1,0.63%
13,CN(C)CCNC(=O)Nc1ccc(N(C)c2ccnc(Nc3ccc(CS(C)(=O)=O)cc3)n2)cc1,21.9%
14,Nc1nccc(-c2c(-c3ccc(F)cc3)ncn2C2CCNCC2)n1,-7.14% and -0.01%
15,CN1CCC(n2cnc(-c3ccc(F)cc3)c2-c2ccnc(NCCO)n2)CC1,1.22%
